Compound activity as filed in PubChem BioAssay.
Hits are enriched below; roughly 2.8% of the tested compounds scored in any of these assays.
Pol iota inh: qHTS for Inhibitors of Polymerase Iota; DNA polymerase iota (Homo sapiens), Q9UNA4; 390,000 compounds, 1% hits; Pol iota fluorescent replication assay, 10 min; Potency, µM (doses to about 115 µM), for the others: at the highest dose activity, negative = inhibition, actives largely listed as inhibitors; note: potency is the fitted concentration of half-maximal effect
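Pol iota at 10 nM preincubated 15 min with compounds at room temperature; reaction started with fluorescent substrate, 50 nM final. Fluorescence read kinetically at 0 and 10 min; buffer-only wells as negative control.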
Pol kappa inh-1: qHTS for Inhibitors of Polymerase Kappa; DNA polymerase kappa (Homo sapiens), Q9UBT6; AID 588579, 2011; purified Pol kappa, fluorescent DNA synthesis assay, 10 min; 400,000 compounds, 0.53% hits; Potency, µM (highest dose often 107 µM), for inactives: at the highest dose activity, negative = inhibition, hits mostly inhibitors; note: potency is the fitted concentration of half-maximal effect; % is set by controls: 0 for no effect and ±100 for the full control effect
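Inhibition of 10 nM Pol kappa is measured by a fluorescent read-out at 0 and 10 min following addition of 50 nM substrate (final), with a 15-min room-temperature compound preincubation.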
Pol eta inh-1: qHTS for Inhibitors of Polymerase Eta; DNA polymerase eta (Homo sapiens), Q9Y253; recombinant Pol eta, fluorescent DNA replication assay; Potency, µM (doses to about 114 µM), for the others: at the top dose activity change, negative = inhibition, actives largely listed as inhibitors; 390,000 compounds, 1.2% hits; AID 588591, 2011; note: potency is the fitted concentration of half-maximal effect; % is set by controls: 0 for no effect and ±100 for the full control effect
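Pol eta (10 nM) was preincubated with compounds for 15 min at room temperature, after which fluorescent replication substrate (50 nM final) was added to start the reaction. Fluorescence was read kinetically at 0 and 10 min.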
Pol beta inh: qHTS Assay for Inhibitors of DNA Polymerase Beta; Pol beta primer extension/strand displacement, fluorescence kinetic; Potency, µM (highest dose often 114 µM), for the others: at the top dose activity change, negative = inhibition, usual class: inhibitors; 340,000 compounds, 1.3% hits; AID 485314, 2010; note: potency is the fitted concentration of half-maximal effect; % is set by controls: 0 for no effect and ±100 for the full control effect
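Curves were derived by four-parameter Hill fits of normalized qHTS data. The kinetic fluorescent primer-extension read was taken at 0 and 10 min after 50 nM substrate, following a 15 min room-temperature preincubation of 10 nM enzyme with compounds.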
PI5P4Ka inh: qHTS for Inhibitors of phosphatidylinositol 5-phosphate 4-kinase (PI5P4K). max response, %. AID 652105, 2013. Phosphatidylinositol 5-phosphate 4-kinase type-2 alpha (Homo sapiens), P48426. 330,000 compounds, 1.2% hits. PI5P4Kalpha enzyme, ADP-Glo luminescence, 60 min; hits give low values; active = max response of -50% or lower; inconclusive = between -30% and -50%; inactive = -30% or higher; note: value at the top dose of about 77 µM; % is set by controls: 0 for no effect and ±100 for the full control effect
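Luminescence from ADP-Glo served as readout of PI5P4Kalpha activity in a qHTS format. Reaction: enzyme, substrate, compound, ATP at 5 microM final, 60 min at RT.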
WRN helicase inh-1: qHTS for Inhibitors of WRN Helicase; Bifunctional 3'-5' exonuclease/ATP-dependent helicase WRN (Homo sapiens), Q14191; Potency, µM (top dose mostly 114 µM), without a hit: top-dose activity change, negative = inhibition, hits mostly inhibitors; AID 651768, 2012; 360,000 compounds, 0.46% hits; WRN helicase unwinding, fluorescent forked duplex, kinetic; note: potency is the fitted concentration of half-maximal effect; % is set by controls: 0 for no effect and ±100 for the full control effect; nearly all actives have a fitted effect of over 55% in size
Target sequence (Q14191 whole entry, looked up): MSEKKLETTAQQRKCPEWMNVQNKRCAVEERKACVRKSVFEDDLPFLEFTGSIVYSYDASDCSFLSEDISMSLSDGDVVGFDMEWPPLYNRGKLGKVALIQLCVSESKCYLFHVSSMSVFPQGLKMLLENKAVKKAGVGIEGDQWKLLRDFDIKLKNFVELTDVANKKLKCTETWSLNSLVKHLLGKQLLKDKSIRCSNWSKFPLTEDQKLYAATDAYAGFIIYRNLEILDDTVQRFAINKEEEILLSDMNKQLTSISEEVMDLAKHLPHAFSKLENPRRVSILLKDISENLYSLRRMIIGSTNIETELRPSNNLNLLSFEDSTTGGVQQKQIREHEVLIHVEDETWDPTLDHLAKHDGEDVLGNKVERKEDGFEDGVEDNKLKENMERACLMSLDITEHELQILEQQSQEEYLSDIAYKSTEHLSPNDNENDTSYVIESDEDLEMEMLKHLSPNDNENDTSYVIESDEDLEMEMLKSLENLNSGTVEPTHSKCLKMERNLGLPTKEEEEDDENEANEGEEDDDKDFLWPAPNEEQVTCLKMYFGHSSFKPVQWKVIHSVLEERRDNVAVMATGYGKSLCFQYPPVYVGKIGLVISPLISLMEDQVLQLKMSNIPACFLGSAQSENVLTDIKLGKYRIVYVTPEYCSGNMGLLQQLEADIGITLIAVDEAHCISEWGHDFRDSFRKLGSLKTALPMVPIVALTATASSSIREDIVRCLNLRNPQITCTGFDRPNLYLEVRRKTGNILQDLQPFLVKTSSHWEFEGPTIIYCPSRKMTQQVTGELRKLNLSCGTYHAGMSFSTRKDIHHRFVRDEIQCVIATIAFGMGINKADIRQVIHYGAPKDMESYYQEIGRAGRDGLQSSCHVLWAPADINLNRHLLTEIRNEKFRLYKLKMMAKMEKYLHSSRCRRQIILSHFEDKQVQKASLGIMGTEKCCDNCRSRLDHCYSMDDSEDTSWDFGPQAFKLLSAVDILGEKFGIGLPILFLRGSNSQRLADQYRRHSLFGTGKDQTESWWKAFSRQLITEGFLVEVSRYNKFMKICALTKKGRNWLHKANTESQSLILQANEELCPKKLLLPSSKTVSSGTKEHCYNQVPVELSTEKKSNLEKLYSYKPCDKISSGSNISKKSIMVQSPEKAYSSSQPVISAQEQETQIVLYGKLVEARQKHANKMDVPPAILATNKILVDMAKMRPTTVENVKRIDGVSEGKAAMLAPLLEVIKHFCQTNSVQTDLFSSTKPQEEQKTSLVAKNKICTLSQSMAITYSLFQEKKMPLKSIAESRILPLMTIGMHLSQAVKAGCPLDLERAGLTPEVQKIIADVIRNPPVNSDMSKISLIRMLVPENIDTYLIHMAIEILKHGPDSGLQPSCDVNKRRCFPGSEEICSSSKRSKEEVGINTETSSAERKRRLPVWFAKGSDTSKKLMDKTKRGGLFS
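Kinetic fluorescence helicase assay: unwinding of a quenched forked DNA duplex (100 nM final) with 2 mM ATP final raises red fluorescence (525/598 nm). Compounds sat 15 min at room temperature with 20 nM WRN beforehand.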
Pol kappa inh-2: qHTS for Inhibitors of Polymerase Kappa: Confirmatory Assay for Cherry-picked Compounds; shares compounds with Pol eta inh-1; purified Pol-kappa, fluorescent strand-displacement substrate; Potency, µM, most hits filed as inhibitors; 920 compounds, 76% hits; AID 720501, 2013; note: potency is the fitted concentration of half-maximal effect
Pol eta inh-2: qHTS for Inhibitors of Polymerase Eta: Confirmatory Assay for Cherry-picked Compounds; shares compounds with Pol eta inh-1; Pol eta primer extension, TAMRA/BHQ fluorescence, 10 min; Potency, µM, most hits filed as inhibitors; 2,600 compounds, 64% hits; AID 720502, 2013; note: potency is the fitted concentration of half-maximal effect
WRN helicase inh-2: qHTS for Inhibitors of WRN Helicase: Confirmatory Assay for Cherry-picked Compounds; AID 720497, 2013; Potency, µM (top dose mostly 57.1 µM), for the others: at the highest dose activity, negative = inhibition, usual class: inhibitors; shares compounds with WRN helicase inh-1; 610 compounds, 63% hits; WRN helicase DNA unwinding, fluorescence kinetic; note: potency is the fitted concentration of half-maximal effect; nearly all actives have a fitted effect of over 65% in size
TO displacement: qHTS for Inhibitors of WRN Helicase: Thiazole Orange DNA Binding Counterscreen. 610 compounds, 10% hits. AID 720499, 2013. shares compounds with WRN helicase inh-1. thiazole orange DNA binding displacement, fluorescence. Potency, µM (titrated, usually from 57.1 µM), inactives show top-dose activity change, negative = inhibition, actives largely listed as inhibitors;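 note: drop in dye fluorescence marks compound binding to DNA; potency is the fitted concentration of half-maximal effect; % is set by controls: 0 for no effect and ±100 for the full control effect; nearly all actives have a fitted effect of over 60% in size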
BLM helicase inh: qHTS for Inhibitors of WRN Helicase: BLM Helicase Counterscreen for WRN Inhibitors | shares compounds with WRN helicase inh-1 | Recombinant BLM helicase DNA unwinding, red fluorescence | Potency, µM (series often up to 57.1 µM), without a hit: at the highest dose activity change, negative = inhibition, actives largely listed as inhibitors | 610 compounds, 60% hits | AID 720503, 2013; note: potency is the fitted concentration of half-maximal effect; nearly all actives have a fitted effect of over 60% in size
ADP-Glo interf: qHTS for Inhibitors of PI5P4K: ADP-Glo counter assay | shares compounds with PI5P4Ka inh | Potency, µM (highest dose often 76.9 µM), for the others: at the top dose activity change, negative = inhibition, usual class: inhibitors | ADP-Glo detection counter-screen, luciferase luminescence, no enzyme | AID 743285, 2014 | 1,100 tested, under 10 active
* hit, by the source's call; u = inconclusive; x = not tested or not shown; [ ] = dose if it differs, or a comment. Unless noted, calls come from the whole dose curve; as a rule, active = well fitted curve in the direction sought with a large enough effect; inconclusive = small, poorly fitted or top-dose-only effect, or another doubt; inactive = no such curve, though single readings can be large; an effect the other way counts as inactive or inconclusive.

SMILES	Pol iota inh	Pol kappa inh-1	Pol eta inh-1	Pol beta inh	PI5P4Ka inh	WRN helicase inh-1	Pol eta inh-2	ADP-Glo interf	others
CCc1ccccc1NC(=O)C1CCCN(c2cnccn2)C1 (stereo not given)	8.5%	-9.8%	-10.4%	29.7%	x	x	x	x
COc1ccc(C2=CC3=C(Br)C(=O)C(C)(OC(=O)c4cccs4)C(=O)C3=CO2)cc1 (stereo not given)	u	u	39.8µM*	x	-70.5*	u	u	2.6%
Cc1cc(C(=O)Nc2sccc2C#N)c2ccccc2n1	u	-37.6%	44.7µM*	1.7%	-72.7*	-1.3%[11.6 µM]	u	1.2%
O=C(COC(=O)C1CC2C=CC1C2)NCc1ccc(F)cc1 (stereo not given)	21.3%	-1.9%	-11.8%	22.2%	-6.2	-8.9%[57.1 µM]	x	x
CC(=O)c1ccc(NC(=S)NC(=O)/C=C/c2ccccc2)cc1	30.4%	-7.6%	-20.7%	-21.7%	-4.2	-0.5%	x	x
COc1ccc(NC(=O)CSc2sc3c(O)cc(=O)[nH]c3c2C#N)c(OC)c1	2.51µM*	u	22.4µM*	1.58µM*	-64.6*	u	u	-8.4%	Pol kappa inh-2=u
CCOc1ncccc1C(=O)NNC(=O)c1cccc(S(=O)(=O)Nc2ccc(OC)cc2)c1	3.8%	-3.0%	-11.1%	-27.1%	-7.0	u	x	x	WRN helicase inh-2=-23.4%;TO displacement=-8.1%;BLM helicase inh=-14.1%
O=C(CSCc1ccc(Cl)cc1)Nc1ccc2c(c1)OCCO2	9.2%	-16.9%	-11.3%	2.2%	2.4	-13.2%	x	x
O=C(c1ccco1)N(CCC(c1ccccc1)c1ccco1)Cc1ccccc1 (stereo not given)	28.2µM*	79.4µM*	22.4µM*	25.1µM*	-59.7*	u	u	2.1%	Pol kappa inh-2=67*
COc1ccc(C(C(=O)NC2CCCC2)N(C(=O)c2snc(C(N)=O)c2N)c2cccc(O)c2)cc1 (stereo not given)	u	79.4µM*	22.4µM*	39.8µM*	-55.4*	-10.5%[11.6 µM]	75.7*	-4.1%	Pol kappa inh-2=u
O=C(O)CC(C(=O)O)N1C(=O)/C(=C/c2ccc(-c3nc4ccccc4s3)o2)SC1=S (stereo not given)	1µM*	4.47µM*	2.82µM*	10µM*	-10.6	28.2µM*	30.1*	x	WRN helicase inh-2=21.5µM*;TO displacement=150.9%;BLM helicase inh=-13.9%
Cc1cc(C)c(S(=O)(=O)NCC2CCC(C(=O)NCCc3ccccc3)CC2)c(C)c1 (stereo not given)	-3.8%	-13.7%[60.1 µM]	8.5%	8.2%	x	x	x	x
Cc1nc(N)sc1-c1csc(Nc2cccc(C(=O)O)c2)n1	11.2µM*	25.1µM*	39.8µM*	u	-51.7*	-12.8%[11.6 µM]	47.8*	-7.6%	Pol kappa inh-2=11.9*
Cc1cccc(NC(=O)CSc2nc(-c3cccs3)nc3cc(=O)[nH]n23)c1	u	-30.9%	-7.9%	u	x	x	x	x
CCOC(=O)Cc1ccc(NC(=O)N2CC(CC)Oc3ccccc32)cc1 (stereo not given)	11.0%	4.2%	-5.9%	18.2%	x	x	x	x
Cc1ccc(C)c(Nc2nn3c(=O)c4ccc(C(=O)N(C)Cc5ccccc5)cc4nc3s2)c1	-18.6%	-11.4%	-8.9%	u	x	x	x	x
O=C(O)COc1ccccc1C(Nc1ccccn1)c1cc(Cl)c2cccnc2c1O (stereo not given)	-7.8%	-14.5%	50.1µM*	-6.4%	-72.3*	u	u	-1.2%
CCC(=O)C1=C(c2cccc([N+](=O)[O-])c2)N(C(=O)CC)n2c(nnc2-c2ccccc2)S1	u	-0.8%[60.1 µM]	-11.6%	6.7%	x	x	x	x
Nc1nnc(CC(=O)N/N=C/c2ccc(-c3cccc(C(=O)O)c3)o2)s1	11.2µM*	25.1µM*	17.8µM*	-1.5%	-57.1*	u	60.1*	x	WRN helicase inh-2=u;TO displacement=-21.9%;BLM helicase inh=u
NC(N)=Nc1ccc(/C=C2\C=Cc3ccccc32)cc1	5.9%	-10.3%	x	x	x	x	x	x
Cc1csc(NC(=O)CSc2sc3c(O)cc(=O)[nH]c3c2C#N)n1	7.94µM*	28.2µM*	17.8µM*	44.7µM*	-80.8*	39.8µM*	u	4.9%	Pol kappa inh-2=u
Cc1ccc(C)c(-n2c3nc(=O)[nH]c(=O)c-3cc3cc([N+](=O)[O-])ccc32)c1	20µM*	u	12.6µM*	35.5µM*	-65.2*	79.4µM*	60.1*	4.8%
Cc1ccc(-c2csc(NC(=O)c3ccno3)n2)cc1	u	-23.7%	44.7µM*	14.1µM*	-53.2*	-25.2%[57.1 µM]	u	-3.1%
Cc1cc(C)n2cnnc2n1	14.6%	11.4%	-6.3%	-11.2%	-0.3	0.9%	x	x
CN(C)c1ccc(NC(=O)Cn2c(SCc3ccc(F)cc3)nc3ccncc32)cc1	-9.0%	-19.8%	3.9%	-0.9%	x	x	x	x
CCN(CC)c1ccc(/C=C2\C(=O)c3ccc(C(=O)O)cc3C2=O)cc1	u	u	7.94µM*	39.8µM*	-70.1*	39.8µM*	26.9*	x	WRN helicase inh-2=21.5µM*;TO displacement=123.7%;BLM helicase inh=u
